Results on 20 compounds are retold here after PubChem BioAssay (NCI).

Compounds without any hit were thinned out: in the full panel of roughly 79,000, 15% have a hit. Values without a mark were called inactive. Activity calls are given as the source filed them. Cut-off read from the data, not from the text of the source: active = growth inhibition above about 70%; inactive = the rest.

A short description of assay [1]: NCI Yeast Anticancer Drug Screen. Data for the rad50 strain (AID 155).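 Note: 0% = growth of vehicle-only cultures of the same strain.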 As to conditions: S. cerevisiae rad50 strain growth inhibition; at 50.0 µM; hits give high values. In outline:
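Readout: growth inhibition relative to vehicle-treated cultures. Compound exposure was carried out in a genetically defined yeast strain deficient in DNA damage repair.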

A short description of assay [2]: NCI Yeast Anticancer Drug Screen. Data for the mec2-1 strain (AID 157). To be noted: S. cerevisiae mec2-1 strain, at 50.0 µM, hits give high values. In outline:
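Vehicle-treated cultures served as reference for growth inhibition of compound-exposed mec2-1 yeast.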

The nature of assay [3]: NCI Yeast Anticancer Drug Screen. Data for the sgs1 mgt1 strain (AID 161).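 Note: 0% = growth of cultures given vehicle only.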 To be noted: S. cerevisiae sgs1 mgt1 strain, at 50.0 µM, hits give high values. In outline: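 Test agents were incubated with a DNA-repair-mutant yeast strain. Growth was then read and compared against vehicle-treated controls.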
The nature of assay [4]: NCI Yeast Anticancer Drug Screen. Data for the cln2 rad14 strain (AID 165).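 Note: 0% = growth equal to vehicle treated cultures.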 To be noted: S. cerevisiae cln2 rad14 strain, at 50.0 µM, hits give high values. In outline: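 Each compound was tested on cln2 rad14 yeast. Inhibition of growth was calculated against vehicle-exposed controls.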
Assay [5] in a line: NCI Yeast Anticancer Drug Screen. Data for the bub3 strain (AID 167). To be noted: S. cerevisiae bub3 mutant strain, at 50.0 µM, hits give high values. In outline:
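Readout: yeast growth inhibition, expressed relative to vehicle-only wells. The test organism is a mutant strain from a panel with lesions in DNA repair or checkpoint genes.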

A short description of assay [6]: NCI Yeast Anticancer Drug Screen. Data for the mlh1 rad18 strain (AID 175). As to conditions: S. cerevisiae mlh1 rad18 strain growth inhibition; at 50.0 µM; hits give high values. In outline:
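Vehicle-treated cultures served as the reference for growth inhibition in a yeast strain carrying DNA damage repair alterations exposed to each compound.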

In the case of `OCCSCCCSCCO`, the growth inhibition was 17.9% in assay [1]; -4.8% in assay [2]; -23% in assay [3]; 3.5% in assay [4]; 1.1% in assay [5]; -4.8% in assay [6].
Take `CON`: the growth inhibition was -16.2% in assay [1]; -5.35% in assay [2]; 2.4% in assay [3]; -13.1% in assay [4]; 0.3% in assay [5]; -12.2% in assay [6].
In the case of `Cc1ccc([N+](=O)[O-])cc1NC(=O)N(C)Cc1ccc(Cl)cc1`, the growth inhibition in assay [1] was 5.5%; in assay [2] it was 24.2%; in assay [3] it was -12.2%; in assay [4] it was -5.35%; in assay [5], -5.4%; in assay [6], -8.9%.
In the case of `CC(C(=O)n1c2ccccc2c2ccccc21)N(c1ccccc1)c1ccccc1` (stereo not given), the growth inhibition was -16.8% in assay [1]; -15.1% in assay [2]; -30.2% in assay [3]; 9.15% in assay [4]; -29.4% in assay [5]; -19.6% in assay [6].
As for `Sc1ccc2ccccc2c1`, the growth inhibition was 12.4% in assay [1]; 9.15% in assay [2]; -23.3% in assay [3]; -38.4% in assay [4]; -17.1% in assay [5]; -30.4% in assay [6].
For `O=[N+]([O-])c1ccc(OS(=O)(=O)c2ccccc2)cc1`, the growth inhibition is -3.25% in assay [1]; 7.9% in assay [2]; -5.35% in assay [3]; -3.95% in assay [4]; 4.05% in assay [5]; 9.65% in assay [6].
Turning to `Cc1ccc(NC(=O)COc2cc(Cl)c(Cl)cc2Cl)c([N+](=O)[O-])c1`, the growth inhibition is -28.9% in assay [1]; -4.8% in assay [2]; -11.8% in assay [3]; -0.55% in assay [4]; -0.2% in assay [5]; -0.4% in assay [6].
Turning to `C/C=C/C(=O)OC/C=C(\C)CCC=C(C)C`, the growth inhibition was -26.4% in assay [1]; -44.9% in assay [2]; -6.7% in assay [3]; -4.3% in assay [4]; -39.7% in assay [5]; -16.7% in assay [6].
In the case of `O=c1[nH]cc(C(F)(C(F)(F)F)C(F)(F)F)c(=O)[nH]1`, the growth inhibition in assay [1] is -21.9%; in assay [2] it was -18.9%; in assay [3], -24.6%; in assay [4] it was -4.25%; in assay [5] it was -25.3%; in assay [6], -36.8%.
As for `CC(=O)OCC1C(OC(C)=O)C(OC(C)=O)C(n2cnc3c(N)ncnc32)N1C(C)=O` (stereo not given), the growth inhibition was 17.1% in assay [1]; 3.75% in assay [2]; 16.3% in assay [3]; 11.4% in assay [4]; 1.5% in assay [5]; 4.35% in assay [6].
As for `O=S(=O)(O)NNc1ccc(N=Nc2ccccc2)cc1`, the growth inhibition in assay [1] was 0.2%; in assay [2], -12.9%; in assay [3], -3.95%; in assay [4], 11.3%; in assay [5], -0.75%; in assay [6] it was 4.75%.
On to `Nc1ccc(C(=O)O)cc1[N+](=O)[O-]`, for which the growth inhibition in assay [1] was -0.85%; in assay [2] it was -4.65%; in assay [3] it was -3.7%; in assay [4], -14.6%; in assay [5], 2.15%; in assay [6], -1.5%.
As to `COc1cccc2c(C(=O)O)cc(-c3ccc(Cl)cc3)nc12`, the growth inhibition in assay [1] is 7.85%; in assay [2], 0.75%; in assay [3] it was 19.1%; in assay [4] it was 15.2%; in assay [5] it was 6.9%; in assay [6], 15.9%.
As for `O=c1[nH]cc(N=Cc2ccccc2O)c(=O)[nH]1.[Cl][Pt]`, the growth inhibition in assay [1] is 24.9%; in assay [2], 9.05%; in assay [3], 39%; in assay [4], 3.35%; in assay [5], 3.2%; in assay [6] it was 0.4%.
`Cc1ccc(N2CCCCN(c3ccc(C)cc3)/C(c3ccccc3)=C\2c2ccccc2)cc1`: the growth inhibition is -8.55% in assay [1]; -7.3% in assay [2]; -7% in assay [3]; -8.2% in assay [4]; -1.35% in assay [5]; -29.9% in assay [6].
Consider `Cc1nc(C(=O)O)c2ccccc2n1`, for which the growth inhibition is -2.8% in assay [1]; 2.45% in assay [2]; -8.05% in assay [3]; 3.6% in assay [4]; -9.65% in assay [5]; 4.6% in assay [6].
Consider `O=C(CN1C(=O)c2cccc3c(Br)ccc(c23)C1=O)c1ccc(F)cc1`, for which the growth inhibition was -10.4% in assay [1]; -14.7% in assay [2]; 7.6% in assay [3]; 18.7% in assay [4]; -12% in assay [5]; 1.3% in assay [6].
As to `Cc1ccc(S(=O)(=O)OC/C(=C(/c2ccccc2)c2ccc(Cl)cc2)c2ccccc2)cc1`, the growth inhibition in assay [1] is 96.8% (active); in assay [2] it was 97.5% (active); in assay [3] it was 95.8% (active); in assay [4] it was 87.3% (active); in assay [5] it was 95.3% (active); in assay [6], 96.6% (active).
Regarding `CC(N)(Cc1c[nH]c2ccccc12)C(=O)O` (stereo not given), the growth inhibition was -13.3% in assay [1]; -43.5% in assay [2]; -16.1% in assay [3]; -26.9% in assay [4]; -15.8% in assay [5]; -19.4% in assay [6].
Take `O/N=C1/CCCCCC1NO` (stereo not given): the growth inhibition in assay [1] was -23.8%; in assay [2], -24.1%; in assay [3] it was -22.7%; in assay [4], 15.4%; in assay [5] it was -18.1%; in assay [6], -13.1%.
